A number with no mark means an inactive call. How the calls were made is not given here.

The text below walks through data of PubChem BioAssay (NCATS).
Potency means the concentration at half of the fitted maximal effect.

For this test, the system named is HIV-1 nucleocapsid protein NCp7 (binding to TG oligonucleotide). The test can be described thus: HIV Nucleocapsid (AID 346).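 Further: potency is for inhibitors that block NC binding and lower polarization.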 As to conditions: HIV-1 NC / fluorescein-TGTGTGTG probe, fluorescence polarization. In short, it runs like this: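 NCp7 100 nM + fluorescein TG4xF 10 nM; Hepes pH 7.5/250mM NaCl/1uM ZnCl2/0.004% PEG 20000; 1 hr RT; FP, 45 s exposure; oligo-only wells as negative control.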
`CC(C)NC(=O)N1CCCC2(CCN(C(=O)c3cccc(F)c3)CC2)C1`: the Potency is greater than 20 µM. Regarding `COc1ccc2[nH]cc(CCNc3cc(-c4cccc(C#N)c4)ncn3)c2c1`, the Potency was greater than 20 µM. The figure for `Cc1nc2cnc(N3CCN(C)CC3)nc2n(Cc2cccs2)c1=O` is greater than 20 µM. Turning to `O=c1c(-c2cc(F)cc(F)c2)nc2cncnc2n1Cc1ccccc1`, the Potency was greater than 20 µM. Next, `O=c1c(-c2cccc(Cl)c2)nc2cncnc2n1Cc1ccccc1Cl`: greater than 20 µM; `Cc1cnc(CNc2ccnc(-c3ccccc3C)n2)cn1`: greater than 20 µM.

Regarding `COc1ccc(CNc2ccnc(-c3c(C)noc3C)n2)c(OC)c1`, the Potency is greater than 20 µM. Next, `COc1ccc2[nH]cc(CCNc3ncncc3-c3ccccc3C)c2c1`: greater than 20 µM; `COc1ccccc1CNc1ncncc1-c1ccccc1C(F)(F)F`: greater than 20 µM. On to `COc1ccc(-c2nc3cnc(N4CCNCC4)nc3n(C3CC3)c2=O)cc1`, for which the Potency is greater than 20 µM. Next, `COc1ccc(NC(=O)N2CC[C@@]3(CCCN(C(=O)c4ccco4)C3)C2)cc1`: greater than 20 µM; `COc1cccc(-c2cncnc2NCc2cnc(C)cn2)c1`: greater than 20 µM. Regarding `N#Cc1ccc(CN2CC3(CCN(C(=O)c4ccco4)CC3)C2)cc1`, the Potency is greater than 20 µM. The figure for `Cc1cnc(CNc2ncncc2-c2ccccc2CN(C)C)cn1` is greater than 20 µM. The figure for `COc1cccc(Nc2ncc3nc(C)c(=O)n(C[C@H]4CCCO4)c3n2)c1` is greater than 20 µM; for `CNc1nc(-c2ccccc2OC)nc2ccccc12` it is greater than 20 µM.
